Molecules are shown by their SMILES. Values joined by “and” are separate entries in the source; they are usually repeats but may differ in a detail not shown here. Identical values can stand only once. Records with an inconclusive call do not appear. Some structures have more than one record in an assay (separate samples or runs), and their calls can disagree. Active and inactive are the calls of the source. The calls were made as follows, unless noted: active = hit-call score of the fitted dose curve at least 0.9, where 1 is the maximum; inactive = score below 0.9.

A word on the AC50: it is the midpoint of the concentration-response curve, whichever way the signal moves.

One experiment in a line: CCTE_Shafer_MEA_dev_bursting_electrodes_number: CCTE's Neural Network Formation Assay for Number of Bursting Electrodes, Shafer Lab (AID 2284043; active = hit-call score of the fitted dose curve at least 0.9, where 1 is the maximum;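 as to AC50: potency is for loss of bursting electrodes relative to DMSO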). A digest of the protocol:
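Primary rat cortical neurons were cultured on PEI-coated 48-well MEA plates (16 electrodes/well) and exposed from plating through day 12, with compound renewed at feeds on DIV 5 and 9. Electrodes bursting ≥1 per 2 min were counted on DIV 5, 7, 9, 12; trapezoidal AUC taken.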
`CC(O)CO` (stereo not given): the result was inactive.
The same measure, in the same setting: in the case of `c1ccc2c(c1)Cc1ccccc1-2` it was “inactive”; in that of `C=C(C)C(=O)OCCC(F)(F)C(F)(F)C(F)(F)C(F)(F)C(F)(F)C(F)(F)F`, “inactive”.
As to `c1ccc2cc3c(ccc4ccccc43)cc2c1`, the result was inactive.
As for `OCCC(F)(F)C(F)(F)C(F)(F)C(F)(F)C(F)(F)C(F)(F)C(F)(F)C(F)(F)F`, the AC50 is 26 µM (active).
`c1ccc2c(c1)ccc1ccccc12`: the result was inactive.
For the compound `CC#C[C@]1(O)CC[C@H]2[C@@H]3CCC4=CC(=O)CCC4=C3[C@@H](c3ccc(N(C)C)cc3)C[C@@]21C`, the AC50 was 2.8 µM (active) and 15 µM (active).
`CN1CCC[C@H]1c1cccnc1`: the result was inactive.
Take `OCCC(F)(F)C(F)(F)C(F)(F)C(F)(F)C(F)(F)C(F)(F)F`: the result was inactive.

The next experiment can be described thus: CCTE_Shafer_MEA_dev_per_burst_interspike_interval: CCTE's Neural Network Formation Assay for Burst Interspike Interval, Shafer Lab (AID 2284044).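 Also: mean spike spacing inside bursts as AUC over recordings on days 5 7 9 12.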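 As to AC50: potency for a decrease of within-burst interspike interval below DMSO level.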 A digest of the protocol:
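Spontaneous activity of maturing rat cortical networks is recorded on DIV 5, 7, 9 and 12 under chronic compound exposure beginning at plating. Endpoint: burst interspike interval well-mean, collapsed into trapezoidal AUC and fitted in the negative direction relative to DMSO.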
Consider `CC(O)CO` (stereo not given), for which the call was inactive.
Consider `CC1=C(/C=C/C(C)=C/C=C/C(C)=C/C(=O)O)C(C)(C)CCC1`, for which the compound was classed as inactive.
As to `c1ccc2c(c1)Cc1ccccc1-2`, the compound was classed as inactive.
On the same count and under the same terms, in the case of `C=C(C)C(=O)OCCC(F)(F)C(F)(F)C(F)(F)C(F)(F)C(F)(F)C(F)(F)F` it was “inactive”; in that of `c1ccc2cc3c(ccc4ccccc43)cc2c1`, “inactive”; in that of `OCCC(F)(F)C(F)(F)C(F)(F)C(F)(F)C(F)(F)C(F)(F)C(F)(F)C(F)(F)F`, “inactive”.
Consider `c1ccc2c(c1)ccc1ccccc12`, for which the compound was classed as inactive.
Regarding `CC#C[C@]1(O)CC[C@H]2[C@@H]3CCC4=CC(=O)CCC4=C3[C@@H](c3ccc(N(C)C)cc3)C[C@@]21C`, the AC50 is 4.01 µM (active) and 5.66 µM (active).
Take `CN1CCC[C@H]1c1cccnc1`: the result was inactive.
On to `OCCC(F)(F)C(F)(F)C(F)(F)C(F)(F)C(F)(F)C(F)(F)F`, for which the compound was classed as inactive.

Another experiment in a line: CCTE_Shafer_MEA_dev_burst_duration_mean: CCTE's Neural Network Formation Assay for Mean Burst Duration, Shafer Lab (AID 2284045).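 As to AC50: curve fitted for loss meaning shorter burst duration than DMSO.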 A digest of the protocol:
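Primary rat cortical neurons on PEI-coated 16-electrode MEA wells, exposed from plating through day 12 with compound renewed at DIV 5 and 9; spontaneous activity recorded days 5, 7, 9, 12. Well-mean burst duration collapsed as trapezoidal AUC, fitted for loss versus DMSO.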
Consider `CC(O)CO` (stereo not given), for which the outcome was inactive.
As to `CC1=C(/C=C/C(C)=C/C=C/C(C)=C/C(=O)O)C(C)(C)CCC1`, the call was inactive.
Consider `c1ccc2c(c1)Cc1ccccc1-2`, for which the compound was classed as inactive.
For the compound `C=C(C)C(=O)OCCC(F)(F)C(F)(F)C(F)(F)C(F)(F)C(F)(F)C(F)(F)F`, the outcome was inactive.
As to `c1ccc2cc3c(ccc4ccccc43)cc2c1`, the call was inactive.
As for `OCCC(F)(F)C(F)(F)C(F)(F)C(F)(F)C(F)(F)C(F)(F)C(F)(F)C(F)(F)F`, the compound was called inactive.
On to `c1ccc2c(c1)ccc1ccccc12`, for which the compound was called inactive.
For `CC#C[C@]1(O)CC[C@H]2[C@@H]3CCC4=CC(=O)CCC4=C3[C@@H](c3ccc(N(C)C)cc3)C[C@@]21C`, the AC50 was 2.98 µM (active) and the call was inactive.
For the compound `CN1CCC[C@H]1c1cccnc1`, the outcome was inactive.
For the compound `OCCC(F)(F)C(F)(F)C(F)(F)C(F)(F)C(F)(F)C(F)(F)F`, the compound was classed as inactive.

These data come from PubChem BioAssay (EPA / NIEHS).
